This passage reports Potency, cell number change and lipid storage change, negative = inhibition results from PubChem BioAssay AID2685 (National Center for Advancing Translational Sciences (NCATS), 2010).

In all, about 320,000 compounds went through this assay and about 2,100 (0.66%) were called active. Another 53% or so got no clear call; they are omitted. Calls come from the whole dose curve; as a rule, active = well fitted inhibition curve with a large enough effect in the signal ratio, with a control signal flat (not every such curve was filed as active); inconclusive = small, poorly fitted or top-dose-only effect, or effect the other way, or a change in a side signal; inactive = flat fitted curve, though single readings scatter; the % refers to the signal ratio. Only a selection was taken, and actives are over-represented in it overall.
Potency is the fitted concentration of half-maximal effect.

A short description of this test: qHTS Assay for Lipid Storage Modulators in Drosophila S3 Cells.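 For cell number change: cells counted by Cell Tracker Red CMTPX staining in the red channel.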 For lipid storage change, negative = inhibition: % is set by controls: 0 for no effect and ±100 for the full control effect. To be noted: BODIPY lipid droplet fluorescence, 18-24 h, cells fed with added oleic acid; cell number change: measured here: cell count max response; series mostly up to 46.1 µM. In outline:
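Drosophila S3 cells loaded with oleic acid (400 uM, as added) and compounds at several concentrations; lipid droplets imaged by 488-nm laser-scanning cytometry, 500–530 nm intensity and object ratio to cell channel. Percent activity normalized to 20 uM Triacsin C.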
Background: qHTS replaces the single test concentration by a dilution series.
`CCOc1ccc(NC(=O)C2CCN(S(=O)(=O)c3ccc4c(c3)NC(=O)C(C)S4)CC2)cc1` (configuration not stated): the Potency is 1030 nM (active). In the case of `COc1ccc(NC(=O)Cn2nnc(C(=O)NCCc3ccccc3)c2N)c(OC)c1`, the Potency result was “inactive” and the cell number change was 6.1%.

As to `CC(C)(C)CC(=O)Nc1nn[nH]n1`, the Potency entry was “inactive” and the cell number change is -2.51%.

On to `COc1ccc(C)cc1NS(=O)(=O)c1ccc2c(c1)N(C(C)=O)CCO2`, for which the Potency entry was “inactive” and the cell number change was 6.45%. `COc1ccccc1CNC(=O)C1CCCN(S(=O)(=O)c2cnc[nH]2)C1` (configuration not stated): the Potency result was “inactive” and the cell number change is 23%. On to `CCOc1ccc(NC(=O)C2CCCN2S(=O)(=O)c2ccc(OCC)cc2)cc1` (configuration not stated), for which the Potency is 651 nM (active) and the cell number change turned out to be 9.72%. On the same counts, the results for `CN(CC(=O)Nc1cccc(F)c1)C(=O)c1cc(=O)[nH]c2ccccc12` are “inactive” and 6.52%. As to `O=C1Nc2ncccc2OC1CCCl` (configuration not stated), the Potency result is “inactive” and the cell number change was 11.9%. For the molecule `CC(C)Oc1cccc(C(=O)N2CCCC2)c1`, the Potency entry was “inactive” and the cell number change is 0.879%. Regarding `O=C(COC(=O)c1cc2ccccc2o1)c1ccccc1`, the Potency result is “inactive” and the cell number change is -6.43%.

In the case of `Cc1cccc(C(=O)Nc2c3c(nn2C(C)(C)C)CS(=O)(=O)C3)c1`, the Potency entry was “inactive”.

With `Cc1ccc(CNC(=O)C(Cc2ccccc2)NS(=O)(=O)c2cccs2)cc1` (configuration not stated), the Potency entry is “inactive”.

As to `COc1cc(C2NC(=O)NC(C)=C2C(=O)OC(C)(C)C)ccc1OCC(N)=O` (configuration not stated), the Potency result was “inactive” and the cell number change was 1.52%. On to `Cc1cn(Cc2ccccc2)c(=O)[nH]c1=O`, for which the Potency result is “inactive” and the cell number change turned out to be -5.94%. Regarding `CC(C)c1ccc(NC(=O)C2C3C=CC4(O3)C2C(=O)N(CCCN2CCCCC2)C4C(=O)NC2CCCCC2)cc1` (configuration not stated), the Potency result was “inactive” and the cell number change came to 2.7%. As to `Cn1c(=O)oc2cc(S(=O)(=O)Nc3ccccc3)ccc21`, the cell number change was -3.03% and the lipid storage change, negative = inhibition is -3.68% [at 9.22 µM] (inactive). As to `Cc1ccc2nsnc2c1NC(=O)c1cccc([N+](=O)[O-])c1`, the Potency result was “inactive” and the cell number change amounted to 3.04%. With `CC(=O)c1sc(Nc2ccc(C)cc2)nc1C`, the Potency result is “inactive” and the cell number change stood at 7.99%. As for `O=C(CSc1nnc2c(n1)[nH]c1ccc(F)cc12)NC1CC1`, the Potency was 20600 nM (active) and the cell number change was found to be -6.52%. For `CCOc1ccc2nc(SCC(=O)Nc3ccc4c(c3)OCCO4)[nH]c2c1`, the Potency entry was “inactive” and the cell number change was found to be -1.86%. As for `Cn1c2ccccc2c(=O)c2ccc(-c3ccc4c(c3)OCO4)cc21`, the Potency result is “inactive” and the cell number change is -21%. As to `OCCC1CN(Cc2nc3c(s2)CCCC3)CCN1Cc1ccccc1` (configuration not stated), the Potency entry was “inactive” and the cell number change is 17.4%. On the same counts, the results for `O=C(C1CCC1)N1CCc2cc(S(=O)(=O)N3CCN(c4ccccn4)CC3)ccc21` are “inactive” and -12.3%.

On to `CC(C)COc1ccccc1C(=O)NC(CO)C(=O)O` (configuration not stated), for which the Potency result was “inactive” and the cell number change was -5.46%. On to `O=C(Nc1ccc2oc(-c3cccnc3)nc2c1)c1ccco1`, for which the Potency result is “inactive” and the cell number change came out at -3.59%.

Turning to `COC(=O)c1ccc(COC(=O)C2CC(O)CN2S(=O)(=O)c2ccc([N+](=O)[O-])cc2)cc1` (configuration not stated), the Potency result is “inactive” and the cell number change was 2.24%. Regarding `CC(C)Oc1ccc(C(=O)N2CCN(C(=O)c3ccco3)CC2)cc1`, the Potency result is “inactive” and the cell number change was 19.8%. Take `CC(C)c1ccc2[nH]c3nc(SCC(=O)NC4CC4)nnc3c2c1`: the Potency is 651 nM (active) and the cell number change was 8.7%.

On to `Cc1ccccc1COC(=O)c1nn(-c2ccccc2)nc1N`, for which the Potency entry is “inactive” and the cell number change is 3.63%. As to `CN(C(=O)CSc1nc2ccccc2[nH]1)C1CCS(=O)(=O)C1` (configuration not stated), the Potency result is “inactive” and the cell number change was determined as -2.26%.

For the molecule `COc1ccc2[nH]c(C(=O)O)c(CCN3C(=O)c4ccc(C(=O)O)cc4C3=O)c2c1`, the Potency entry is “inactive”. With `COC(=O)c1[nH]c(C)c(/C(O)=C2\C(=O)C(=O)N(CCN(C)C)C2c2cccc(OC)c2OC)c1C` (configuration not stated), the Potency result is “inactive” and the cell number change was -3.7%. With `CCOc1ccc(NC(=O)C2CCCN(S(=O)(=O)c3ccc4[nH]c(=O)ccc4c3)C2)cc1` (configuration not stated), the Potency was 20600 nM (active) and the cell number change came to 23.6%.

For the molecule `COc1cc(CN(C(=S)NCC(=O)NC2CC2)C2CCCC2)cc(OC)c1OC`, the Potency entry was “inactive” and the cell number change was 4.91%.

For `COC(=O)c1c(NC(=O)CN2CCCC(C)C2)c2c(C)cccc2n1C` (configuration not stated), the Potency is 3260 nM (active) and the cell number change was -24.5%. Regarding `CC1CCCCN1C(=O)CSc1nnc2c(n1)[nH]c1ccccc12` (configuration not stated), the Potency is 580 nM (active) and the cell number change was found to be 8.97%. As for `Cc1cc2c(cc1S(=O)(=O)N(C)Cc1ccccc1)n(C)c(=O)c(=O)n2C`, the Potency result was “inactive” and the cell number change was found to be -28.5%. On the same counts, the results for `O=[N+]([O-])c1cnc2ccccc2c1` are “inactive” and 16.2%. Consider `CCN(CC)CCNC(=O)c1ccccc1C(=O)c1ncc[nH]1`, for which the Potency entry was “inactive” and the cell number change turned out to be -16.6%. The like results for `CC(=O)c1cc(C(=O)Nc2ccc3ccccc3c2)c(C)o1` were, in that order, “inactive” and 16%. Consider `OCC[n+]1ccc(/C=C/c2c[nH]c3ccccc23)cc1`, for which the Potency entry is “inactive” and the cell number change is -1.83%. Regarding `Cc1cc(Br)ccc1SCC(=O)N1CCN(S(=O)(=O)c2ccccc2)CC1`, the Potency entry is “inactive” and the cell number change stood at 10.8%.

As for `CCCNC(=O)Cn1c(=O)n(CC(=O)N2CCCCC2)c(=O)c2sccc21`, the Potency entry was “inactive” and the cell number change is -0.943%.
